This is an account of results in PubChem BioAssay.

Test [1] deals with Human papillomavirus type 1a protein E7 (residues 44-93). As to the kind of experiment: HPV1a E7 fragment binders on microarrays, primary screen, biochemical, small-molecule microarray, residues 44-93, 635 nm fluorescence (AID 1108).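 Note: E7 fragment applied at 1 µg/mL in TBST for 1 h at 4 C; score combines spot fluorescence with its signal to noise ratio.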 The conditions noted are these: small-molecule microarray binding, fluorescence 635 nm; higher = more signal.
Test [2] can be described thus: modulators of HCV replicon luciferase signal, primary screen, HCV replication inhibitor project, Huh7 cells, luciferase reporter (AID 1109).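 Note: huh7 hepatoma cells harbouring a luciferase neomycin HCV replicon reporter; luciferase luminescence as measure of HCV replicon replication; test concentration not given here.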 The settings on record: 48 h, higher = more signal. In general terms: Replicon systems follow genome replication, usually without infectious particles.
In test [3] the target is Left-right determination factor 2 (Homo sapiens) (UniProt O00292). The test can be described thus: LEFTY2 binders on small-molecule microarrays, primary screen, biochemical, small-molecule microarray, 635 nm fluorescence scan (AID 1110). The conditions noted are these: LEFTY2 binding, higher = more signal.
Sequence of Left-right determination factor 2 (Homo sapiens) (O00292 whole entry, looked up): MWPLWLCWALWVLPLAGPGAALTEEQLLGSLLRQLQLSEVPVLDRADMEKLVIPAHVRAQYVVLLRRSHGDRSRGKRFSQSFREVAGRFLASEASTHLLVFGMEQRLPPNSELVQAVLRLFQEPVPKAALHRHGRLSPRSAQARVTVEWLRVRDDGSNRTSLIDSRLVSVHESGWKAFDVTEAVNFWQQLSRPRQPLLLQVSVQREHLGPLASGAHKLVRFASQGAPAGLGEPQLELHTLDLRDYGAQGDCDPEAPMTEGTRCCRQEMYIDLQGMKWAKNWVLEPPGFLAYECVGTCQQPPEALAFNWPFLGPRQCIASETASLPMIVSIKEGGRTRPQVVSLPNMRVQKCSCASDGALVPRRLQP
Test [4] has as its target Calmodulin-1 (Homo sapiens) (UniProt P0DP23). As to the kind of experiment: CALM1 binders on microarrays, EGTA buffer, profiling panel, biochemical, small-molecule microarray, Cy5-labelled CALM1 (AID 1111).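 Note: labelled calmodulin applied in Tris saline Tween buffer holding calcium plus EGTA and DTT.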 The settings on record: Cy5-CALM1 binding fluorescence, higher = more signal.
Test [5] shares this target. As to the kind of experiment: calcium-bound CALM1 binders on microarrays, profiling panel, artefact control for SMM control-protein annotation, biochemical, small-molecule microarray, Cy5-labelled CALM1, plus calcium (AID 1112).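 Note: score merges spot fluorescence with signal to noise from triplicate slides.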 The conditions noted are these: Cy5-CALM1 binding fluorescence, higher = more signal.
Test [6] in a line: small-molecule microarray binders of probe aWnt5a, primary screen, biochemical, biotinylated probe, 635/667 nm fluorescence (AID 1113).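 Note: score merges 667 nm fluorescence intensity with signal-to-noise per printed feature.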 The conditions noted are these: higher = more signal.
A short description of test [7]: small-molecule microarray binders of probe aShh, primary screen, biochemical, biotinylated probe, 635/667 nm fluorescence (AID 1114).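 Note: probe is biotin-labelled aShh protein from a stem cell growth factor screen; measures binding of labelled protein to compounds printed on the slide; score merges feature fluorescence at 667 nm with signal-to-noise.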 The conditions noted are these: higher = more signal.
The nature of test [8]: small-molecule microarray binders of probe aNog, primary screen, biochemical, biotinylated probe, 635/667 nm fluorescence (AID 1115).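 Note: probe is biotinylated aNog protein used at 0.15 µg/mL for 1 h at 4 C; z-score combines 667 nm fluorescence of each spot with its signal to noise.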 The conditions noted are these: higher = more signal.
For test [9], the target named is Torsin-1A-interacting protein 1 (Homo sapiens) (UniProt Q5JTV8). As to the kind of experiment: LAP1 binders from COS7 cell lysate, primary screen, small-molecule microarray, 635/667 nm fluorescence (AID 1116). The settings on record: COS7-hLAP1 lysate binding, 635 nm fluorescence, higher = more signal.
Sequence of Torsin-1A-interacting protein 1 (Homo sapiens) (Q5JTV8 whole entry, looked up): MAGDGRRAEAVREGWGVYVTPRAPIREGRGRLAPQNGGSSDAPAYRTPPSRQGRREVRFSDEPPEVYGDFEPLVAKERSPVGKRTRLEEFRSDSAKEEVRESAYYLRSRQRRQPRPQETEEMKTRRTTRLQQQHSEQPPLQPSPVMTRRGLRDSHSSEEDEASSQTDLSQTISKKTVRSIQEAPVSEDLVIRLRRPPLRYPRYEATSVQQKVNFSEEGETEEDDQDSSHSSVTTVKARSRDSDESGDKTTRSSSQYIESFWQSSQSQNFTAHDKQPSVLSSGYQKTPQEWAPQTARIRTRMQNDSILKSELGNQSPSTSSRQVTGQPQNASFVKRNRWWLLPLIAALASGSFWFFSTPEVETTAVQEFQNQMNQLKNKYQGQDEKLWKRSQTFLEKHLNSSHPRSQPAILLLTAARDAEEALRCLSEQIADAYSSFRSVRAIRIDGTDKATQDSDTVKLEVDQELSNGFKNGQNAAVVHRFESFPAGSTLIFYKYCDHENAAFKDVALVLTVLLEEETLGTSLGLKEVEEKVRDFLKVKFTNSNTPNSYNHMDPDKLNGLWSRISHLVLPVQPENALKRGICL
The target in test [10] is Alpha-bungarotoxin (Bungarus multicinctus) (UniProt P60615). As to the kind of experiment: alpha-bungarotoxin binders on microarray, profiling panel, artefact control for SMM control protein annotation, biochemical, small-molecule microarray, Alexa647 label, 635/667 nm fluorescence (AID 1117). The conditions noted are these: alpha-BTX-A647 binding fluorescence, higher = more signal.
Sequence of Alpha-bungarotoxin (Bungarus multicinctus) (P60615 whole entry, looked up): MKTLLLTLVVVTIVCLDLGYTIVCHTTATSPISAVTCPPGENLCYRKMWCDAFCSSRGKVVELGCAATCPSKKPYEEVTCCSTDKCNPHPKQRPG

As for `COc1ccccc1CN1C(=O)c2ccccc2[C@](Cc2ccccc2I)(C(=O)NCC(F)(F)F)[C@@H]1c1ccc(CO)cc1`, the composite z-score was 0.905 in test [1]; -0.201 in test [3]; 2.03 in test [4]; 0.731 in [5]; 0.0559 in test [6]; -0.106 in test [7]. Besides, the composite z-score in test [8] was 0.0286; in [9], 1.42; in test [10] it was 1.36. This molecule had a z-score in test [2] of -1.16.

On to `O=C1NC(=O)C2C1C=CC(C(O)c1c(F)cccc1Cl)N2Nc1ccc(Cl)cc1Cl` (stereo not given), for which the composite z-score in test [1] was 0.635; in test [3], -0.536; in [4] it was 2.33; in [5], 1.01; in test [6], 0.0923; in test [7], 0.0782. Besides, the composite z-score was 1.42 in test [8], 2.71 in test [9] and 2.76 in test [10]. In addition, the z-score in [2] was -0.133.

On to `COCC1=C2[C@@H](CCc3ccccc3)OB(O)C[C@@H]2[C@@H]2C(=O)C=CC(=O)[C@@H]2C1`, for which the composite z-score in test [1] is 1.01; in test [3], 0.363; in test [4], 1.03; in test [5], 0.344; in [6], -0.101; in test [7], 0.0684. For the same molecule, the composite z-score in test [8] was found to be 0.26; in test [9], 0.236; in [10], 1.43. The molecule also displayed a z-score in test [2] of -2.08.

As for `Cc1ccc(S[C@]2(C(=O)NCC(F)(F)F)CC(=O)N(Cc3ccccc3)[C@@H]2c2ccc(CO)cc2I)cc1`, the composite z-score in [1] is 0.503; in test [3], -0.842; in [4], -0.0153; in test [5], 0.517; in test [6], -0.0203; in [7], -0.0362. For the same molecule, the composite z-score in test [8] was 0.358; in test [9] it was 0.349; in test [10], 1.36. In addition, in test [2], the z-score is -2.48.

Turning to `CCCCCCc1nc(C2CC2)cc2c1[Si](C(C)C)(C(C)C)OC2`, the composite z-score is -1.03 in [1]; -0.53 in [3]; 0.208 in [4]; 0.0599 in test [5]; -0.184 in [6]; -0.214 in test [7]. For the same molecule, the composite z-score in [8] was -0.0784; in [9], -0.476; in test [10], -0.221. Also, the z-score in test [2] is -0.622.

For the molecule `COC(=O)[C@@]1(Cc2ccc(OC)cc2)[C@H]2c3cc(C(=O)N(C)C)n(Cc4ccc(Cl)c(C(F)(F)F)c4)c3C[C@H]2CN1C(=O)c1ccccc1`, the composite z-score is 1.39 in test [1]; -0.566 in test [3]; 1.41 in test [4]; 1.12 in test [5]; 0.235 in test [6]; 1.19 in [7]. Besides, the composite z-score in test [8] was determined as 2.18; in [9] it was 0.535; in test [10] it was 0.99. The z-score in test [2] is -2.

With `COc1ccc([Si](C)(C)[C@H]2[C@H](CCO)O[C@@]3(C(=O)N(Cc4cccc(N5C(=O)COc6ccccc65)c4)c4ccccc43)[C@@H]2C)cc1`, the composite z-score in test [1] was -0.502; in test [3], 0.0828; in [4], 0.851; in [5] it was 0.675; in test [6], -0.0417; in test [7], -0.0146. In addition, the composite z-score worked out at 0.26 in [8], 0.474 in test [9] and 0.252 in test [10]. In test [2], this molecule gave a z-score of -4.98.

In the case of `C=CCNC(=O)[C@@H]1[C@H]2C(=O)O[C@H](c3ccccc3)[C@H](c3ccccc3)N2[C@H](c2ccc(O)cc2)[C@@]12C(=O)N(C(=O)OCCOC)c1ccc(C#CC3(O)CCCCCC3)cc12`, the composite z-score was -1.18 in test [1]; -2.4 in [3]; -0.901 in test [4]; -0.123 in [5]; -0.221 in test [6]; -0.192 in [7]. For the same molecule, the figures for the composite z-score in test [8], in [9] and in test [10] were -0.343, -1.28 and -1.42, respectively. For the same molecule, the z-score in [2] is -0.0817.

For the molecule `COCCOC(=O)N1C(=O)[C@@]2(c3cc(C#CCNC(N)=O)ccc31)[C@H](C(=O)N1CCc3cc(OC)c(OC)cc3C1)[C@H]1C(=O)O[C@H](c3ccccc3)[C@H](c3ccccc3)N1[C@@H]2c1ccccc1OCCO`, the composite z-score was 0.843 in test [1]; 0.76 in [3]; 1.29 in test [4]; 0.582 in [5]; -0.0786 in test [6]; -0.305 in test [7]. The composite z-score in test [8] is 0.39; in [9], 1.03; in test [10], 1.85. In [2], this molecule registered a z-score of -1.03.

In the case of `CCC(CC)C(O)C1C=CC2C(=O)N(c3ccccc3)C(=O)C2N1Nc1ccc(C(C)C)cc1` (stereo not given), the composite z-score in [1] was 1.28; in [3], -0.0146; in [4], 1.04; in [5], 0.419; in [6] it was -0.0643; in test [7] it was 0.698. Besides, the composite z-score is 0.967 in test [8], 1.23 in test [9] and 1.27 in [10]. This molecule also displayed a z-score in test [2] of -0.652.

`O=C1OCC=C[C@H]2OC34C=CCN(c5ccc(Cl)cc5)C(=O)[C@H]3N(CCO)C(=O)[C@@H]4[C@@H]12` (stereo not given in full): the composite z-score in test [1] is -0.0723; in test [3], -0.884; in [4] it was -0.577; in test [5] it was 0.515; in test [6] it was -0.28; in test [7] it was -0.304. Moreover, the composite z-score in test [8] is -0.115; in test [9], 0.0143; in test [10], -0.003. The same molecule came in with a z-score in test [2] of -0.515.

For the molecule `CC(C)(C)N1CC=CC23O[C@@H]4C=CCCOC(=O)C4[C@H]2C(=O)N(CCO)[C@@H]3C1=O` (stereo not given in full), the composite z-score is -0.282 in test [1]; -0.475 in test [3]; -0.504 in test [4]; -0.511 in test [5]; -0.0924 in [6]; -0.0146 in test [7]. The composite z-score in [8] was 0.0417; in [9], -0.108; in [10], 1.37. The molecule also showed a z-score in test [2] of 0.361.

As to `COc1ccc(C(O)C2C=CC3C(=O)N(c4ccccc4)C(=O)C3N2Nc2ccc([N+](=O)[O-])cc2)cc1` (stereo not given), the composite z-score was 0.487 in test [1]; -0.425 in [3]; 1.45 in test [4]; 0.622 in test [5]; 0.315 in [6]; 0.109 in test [7]. Besides, the composite z-score was -0.064 in test [8], 1.66 in test [9] and 1.32 in test [10]. This molecule registered a z-score in test [2] of -0.925.

Take `CC(C)C[C@@H]1NC(=O)[C@@H]2C[C@H](C(=O)NCCCCCN)[C@H](c3ccc(O)cc3)N2C1=O`: the composite z-score in [1] was 1.36; in test [3], 1.46; in test [4] it was 1.17; in test [5], 0.953; in test [6] it was -0.0194; in test [7], 0.108. Moreover, the composite z-score in [8] is -0.651; in [9], 1.19; in [10], 1.2. The same molecule displayed a z-score in test [2] of -0.196.
